# This is a sample that favours compounds with a hit; in the whole collection about 3.8% have one here.
# rTrxR1 inhibitor – inhibitors of rat thioredoxin reductase 1; recombinant rTrxR1, NADPH fluorescence consumption, selenite substrate; Potency, µM (doses to about 114 µM), inactives show at the highest dose activity change, negative = inhibition, most hits filed as inhibitors; 1% of 390,000 active; also: potency is read from the fitted curve at half-maximal effect; nearly all actives have a fitted effect of over 65% in size
#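 Rat TrxR1 (90 nM in the dispensed reagent) was pre-reduced with 400 uM NADPH for 5 min at room temperature, then incubated with compound for 15 min. After 400 uM selenite was added, NADPH fluorescence (Ex 340/Em 450 nm) was followed for 8 min.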
# GCN5L2 inh – GCN5L2 (KAT2A) acetyltransferase inhibition; Q92830; GCN5L2 HAT assay, ThioGlo1 CoA-SH fluorescence; Potency, µM (doses to about 58.9 µM), for the others: at the top dose activity change, negative = inhibition, most hits filed as inhibitors; 0.21% of 390,000 active; also: potency is read from the fitted curve at half-maximal effect
#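 Titration-based screen in which CoA formation is detected via maleimide probe ThioGlo1 (50uM) turning fluorescent on thiol reaction; substrates H3(1-25) 75uM and acetyl-CoA 70uM, GCN5L2 20nM, 20 min incubation at room temperature.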
# GLS inhibitor – glutaminase GLS (human) inhibition; GLS enzymatic activity, qHTS titration; Potency, µM (doses to about 45.5 µM), for the others: at the top dose activity change, negative = inhibition, hits mostly inhibitors; 0.21% of 410,000 active; AID 624170; also: potency is read from the fitted curve at half-maximal effect
# Target sequence (O94925 whole entry, looked up): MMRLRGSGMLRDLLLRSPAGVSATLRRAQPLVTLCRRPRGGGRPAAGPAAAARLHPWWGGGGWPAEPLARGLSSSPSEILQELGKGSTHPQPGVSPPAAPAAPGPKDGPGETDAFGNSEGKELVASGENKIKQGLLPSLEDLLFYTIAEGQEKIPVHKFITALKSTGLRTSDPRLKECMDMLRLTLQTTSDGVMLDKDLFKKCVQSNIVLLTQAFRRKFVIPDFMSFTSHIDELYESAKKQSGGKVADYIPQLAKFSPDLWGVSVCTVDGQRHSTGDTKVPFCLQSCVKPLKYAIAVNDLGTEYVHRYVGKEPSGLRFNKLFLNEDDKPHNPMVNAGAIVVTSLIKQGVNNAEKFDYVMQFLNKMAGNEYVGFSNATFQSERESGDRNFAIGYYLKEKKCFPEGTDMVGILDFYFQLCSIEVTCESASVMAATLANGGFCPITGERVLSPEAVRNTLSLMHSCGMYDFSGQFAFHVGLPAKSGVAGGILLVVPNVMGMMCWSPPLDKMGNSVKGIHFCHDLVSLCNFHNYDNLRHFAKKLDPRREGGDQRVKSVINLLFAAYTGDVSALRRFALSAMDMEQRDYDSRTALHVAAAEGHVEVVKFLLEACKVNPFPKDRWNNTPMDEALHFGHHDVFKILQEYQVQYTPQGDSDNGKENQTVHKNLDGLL
#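 Enzyme dispensed in phosphate buffer (45 mM, pH 8.2, 0.02% Tween-20), compounds pinned in, then 1 mM L-glutamine solution and the glutamate oxidase–HRP–Amplex Red mix added; fluorescence read immediately and again after 30 min at room temperature.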
# TrxR1 substrate – is turned over as a substrate by rat TrxR1 | purified TrxR1 substrate turnover, NADPH consumption readout | Potency, µM (top dose mostly 114 µM), without a hit: at the top dose activity change, negative = substrate turnover | O89049 | 0.01% of 390,000 active; also: potency is read from the fitted curve at half-maximal effect; nearly all actives have a fitted effect of over 50% in size
#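 Rat TrxR1, dispensed at 90 nM, was prereduced with 400 uM NADPH (final) for 5 min at ~22 deg C, then incubated with compound 15 min before 400 uM selenite. A first-read NADPH fluorescence drop versus no-compound background flagged substrates.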
# Sfp PPTase inh – inhibitors of Bacillus subtilis Sfp phosphopantetheinyl transferase | Potency, µM, for the others: largest response in the series, negative = inhibition, usual class: inhibitors | AID 1490 | Biochemical Sfp PPTase activity, qHTS | Q9F4F7 | 3.5% of 310,000 active;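 also: the enzyme is Sfp with the accession as filed and its product quenches rhodamine fluorescence; potency is read from the fitted curve at half-maximal effect; 0% = enzyme reaction without inhibitor and -100% = no enzyme wells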
#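 After 15 min at room temperature with compound, 15 nM Sfp received 5 uM rhodamine-CoA plus 12.5 uM BHQ-2-ybbR (50 mM Hepes pH 7.6, 10 mM MgCl2). Rate came from the fluorescence difference over 30 min, ex 525/em 598 nm.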
# VDR inh – vitamin D3 receptor (human) inhibition; P11473; VDR-SRC2-3 peptide fluorescence polarization, 2 h; Potency, µM, for inactives: max response, negative = inhibition, usual class: inhibitors; 0.93% of 400,000 active; also: potency is read from the fitted curve at half-maximal effect
#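 Fluorescence polarization assay measuring small-molecule disruption of VDR binding to the coregulator peptide SRC2-3. Compounds were pin-transferred (23 nl) into the reagent mix and incubated 2 h at room temperature before reading.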
# Sfp PPTase conf – confirmation of Bacillus subtilis Sfp PPTase inhibitors | shares compounds with Sfp PPTase inh | Sfp PPTase enzymatic assay, qHTS titration | Potency, µM (highest dose often 114 µM), for inactives: top-dose activity change, negative = inhibition, most hits filed as inhibitors | 79% of 380 active;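 also: potency is read from the fitted curve at half-maximal effect; plate controls were uninhibited Sfp reaction for no effect and no enzyme control for full effect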
# Sfp gel assay – Inhibits Bacillus subtilis Sfp phosphopantetheinyl transferase. shares compounds with Sfp PPTase inh. purified Sfp, gel-based phosphopantetheinylation read-out. Potency, µM, usual class: inhibitors. 20% of 210 active. AID 2707;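 active = potency below 100 µM; inconclusive = dose-dependent response but potency above 100 µM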;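 also: band intensities scaled against SCH202676 control wells before curve fitting; potency is an IC50 for inhibitors of Sfp transfer activity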
# * hit, by the source's call; i = inactive; ? = inconclusive; nt = no result shown; [ ] = another dose, or the depositor's remark. Unless noted, calls follow the shape of the dose curve; as a rule, active = well fitted curve in the direction sought with a large enough effect; inconclusive = small, poorly fitted or top-dose-only effect, or another doubt; inactive = no such curve, though single readings can be large; an effect the other way counts as inactive or inconclusive. Unless noted, % is scaled to controls: 0 for no effect and ±100 for the full control effect.
SMILES,rTrxR1 inhibitor,GCN5L2 inh,GLS inhibitor,TrxR1 substrate,Sfp PPTase inh,VDR inh,Sfp PPTase conf,Sfp gel assay
Cc1ccc(-c2cc(C(F)(F)F)nc(SCC(=O)c3cccc([N+](=O)[O-])c3)n2)cc1,0%,1%,-1%,-6%,-2%,11%,nt,nt
CC(C)(C)NC(=O)c1oc2ccccc2c1NC(=O)c1ccccc1F,18%,?,13%,-2%,nt,4%,nt,nt
CN(C)c1ccc(C(=S)NCc2ccco2)cc1,-51%,-20%,17%,22%[57.1 µM],14µM*,?,nt,nt
O=C(Nc1ccc(F)cc1)C1=CC(=O)N2CCN=C2S1,nt,-27%,nt,nt,0.56µM*,nt,12µM*,nt
COc1ccc(Br)cc1CNc1ccc(O)cc1,?,1%,43%,-7%,20µM*,25µM*,?,?
OCc1ccc(-c2nn(Cc3ccccc3)c3ccccc23)o1,?,-5%,-5%,10%[57.1 µM],4.5µM*,?,15µM*,nt
FC(F)(F)c1cccc(NC(=S)Nc2ccc(Cl)cc2Cl)c1,?,23%,8%,-1%,?,3%,nt,nt
COc1ccc(S(=O)(=O)CC(=O)c2cc(C)c(O)c(C)c2)cc1,27%[2.29 µM],0%,19%,3%[57.1 µM],4%,-27%,nt,nt
OC(C#Cc1ccccn1)c1cccs1 (stereo not drawn),?,2%,-1%,-8%[11.4 µM],18µM*,50µM*,47µM*,i
N=c1c(S(=O)(=O)c2ccc(Cl)cc2)cc2c(=O)n3ccccc3nc2n1CCN1CCOCC1,-18%,-5%,2%,82%,4%,3%,nt,nt
Cc1ccccc1NC(=O)CSc1nnc(-c2ccco2)c(-c2ccco2)n1,2.5µM*,?,-27%,0%,10µM*,?,6.6µM*,nt
O=C(NCc1ccco1)c1csc2c1CCCCC2,3%,-1%,10%,5%,9%,0%,?,i
COc1ccc(Br)cc1CNc1ccc2[nH]c(=O)[nH]c2c1,-26%,-3%,10%,-3%,-9%,16%,nt,nt
N=c1c2c3c(sc2ncn1Cc1ccco1)CCCCC3,2%,-4%,-1%,-3%,13µM*,-18%,-7%,i
CCOc1ccc(NC(N)=O)cc1,14%,3%,12%,9%,15%,25%,nt,nt
COC(=O)c1ccc(-c2noc(CN(C)CCC3CCCCO3)n2)cc1 (stereo not drawn),0%[57.1 µM],?,-2%,-3%[57.1 µM],0.71µM*,1%,8%,i
Cc1ccc(S(=O)(=O)N2CCCN(C)c3nc4ccccc4nc32)cc1,4%,-13%,8%,3%,nt,3%,nt,nt
O=c1c2c3nc4ccccc4nc3n(Cc3ccccc3)c2ncn1Cc1ccco1,18µM*,?,5%,25%,2.8µM*,-13%,5.9µM*,nt
COCC(=O)Nc1sc2c(c1C(=O)OC)CCC(C)C2 (stereo not drawn),11%[57.1 µM],-7%,-7%,-3%[57.1 µM],-18%,4%,nt,nt
O=C(OCc1ccccc1)c1cccnc1,nt,6%,?,nt,32µM*,-4%,37µM*,?
Cc1ccc(S(=O)(=O)NCC(=O)N/N=C/c2ccc(Cl)cc2)cc1,8%,-2%,-1%,-2%,-2%,-15%,nt,nt
Cc1cc(OCC(=O)Nc2ccccc2C(N)=O)c2c(C)cc(=O)oc2c1,33%,1%,-19%,39%,9%,0%,nt,nt
NC(=O)Cn1c(=O)n(Cc2ccco2)c(=O)c2c3c(sc21)CCCCC3,?,-28%,-16%,-1%,10µM*,89µM*,19µM*,nt
c1ccc(CSc2nnc(-c3ccco3)n2Cc2ccco2)cc1,1%,-2%,-2%,7%,4µM*,3%,33µM*,nt
Cc1cc(C)c2c(C(C)(C)C)nn(-c3ccccc3)c2n1,13%,2%,-3%,12%,-3%,10%,nt,nt
SMILES,rTrxR1 inhibitor,GCN5L2 inh,GLS inhibitor,TrxR1 substrate,Sfp PPTase inh,VDR inh,Sfp PPTase conf,Sfp gel assay
O=C(/C=C/c1ccncc1)c1ccc(NC(=O)c2ccccc2F)cc1,-17%,-13%,0%,-3%,5.6µM*,32µM*,53µM*,nt
CCOC(=O)c1c(NC(=O)CSc2cn(CCNC(=O)c3ccc(OC)cc3)c3ccccc23)sc2c1CCCC2,0%,-7%,2%,-1%,nt,5%,nt,nt
CCOC(=O)N1CCc2c(sc(NC(C)=O)c2C(N)=O)C1,1%,nt,0%,8%,nt,0%,nt,nt
CO/N=C(\C(=O)N[C@@H]1C(=O)N2C(C(=O)O)=C(COC(C)=O)CS[C@@H]12)c1csc(N)n1,nt,0%,-12%,nt,?,?,nt,nt
O=C(Nc1ccc(/C=C/c2nc3ccccc3o2)cc1)c1ccc(F)cc1,24%,0%,-3%,40%,26%,-1%,nt,nt
Cc1ccnc(NC(=S)N2CCN(c3cccc(C(F)(F)F)c3)CC2)c1,-7%,-9%,?,-8%,2.5µM*,-19%,15µM*,nt
COCCNC(=O)c1c(N)sc2c1CCCC2,nt,-6%,nt,nt,14µM*,nt,37µM*,nt
O=C(NCc1ccco1)[C@@H]1CCCN1C(=O)c1cccs1,79µM*,0%,2%,4%,-1%,-3%,nt,nt
O=C1NC(=S)S/C1=C/c1ccc(OC(=O)c2ccco2)cc1,8%,-24%,8%,-3%,-3%,-6%,nt,nt
CCCN(Cc1ccc(N(C)C)cc1)CC1CC1,17%,-10%,56%,9%,89µM*,-4%,nt,nt
N#C/C(=C/c1ccc(N2CCOCC2)o1)c1ccc(Br)cc1,11µM*,-7%,0%,-17%,2.8µM*,35µM*,12µM*,6.2µM*
COC(=O)c1ccc([C@@H]2Nc3c(cccc3C(F)(F)F)[C@@H]3C=CC[C@@H]32)cc1,10%,4%,-2%,5%,nt,-4%,nt,nt
CO/N=C(/C(=O)N[C@@H]1C(=O)N2C(C(=O)O)=C(CSC(=O)c3ccco3)CSC12)c1csc(N)n1 (stereo partly drawn),nt,1%,11%,nt,56µM*,?,47µM*,6.2µM*
CC(C)NS(=O)(=O)c1ccc(CCC(=O)N2CCCCC2)cc1,9%[57.1 µM],-7%,15%,2%[57.1 µM],21%,-7%,nt,nt
NCCCC[C@H](NC(=O)[C@H](CCCN=C(N)N)NC(=O)[C@H](CO)NC(=O)[C@H](CCCN=C(N)N)NC(=O)[C@@H](N)Cc1ccc(O)cc1)C(=O)N[C@@H](Cc1ccc(O)cc1)C(=O)N[C@@H](CO)C(=O)N[C@@H](CO)C(=O)N[C@@H](Cc1c[nH]c2ccccc12)C(=O)N[C@@H](Cc1ccc(O)cc1)C(=O)O,nt,-25%,nt,nt,9%,2%,nt,nt
COc1ccc(CCn2c(=N)c(C(=O)NC3CCCC3)cc3c(=O)n4ccccc4nc32)cc1OC,21%,-20%,8%,3%,6%,19%,nt,nt
COC(=O)c1c(N2C(=O)CC(Sc3ccccc3C(=O)O)C2=O)sc2c1CCCC2 (stereo not drawn),79µM*,-3%,0%,3%,1.6µM*,-4%,33µM*,nt
